The list is a sample of the results.
aSyn 5UTR act: Activators via SNCA 5'UTR binding, MLPCN | alpha-synuclein 5'UTR reporter, activators screen | activity score, % (tested at 7.5 µM), hits read low | 7.1% of 300,000 active | AID 1814; in the data active means activity score below about -60%
* hit, by the source's call.

SMILES | aSyn 5UTR act
O=C(Nc1ccc2c(c1)OCO2)c1cnccn1 | -105.7*
O=C(CC1CCCC1)Nc1ccc2c(c1)CCC2 | -112.4*
O=C(Nc1ccc(-c2nc3ccccc3s2)c(OC(=O)c2ccccc2)c1)c1ccccc1 | -175.0*
COc1ccc(NC(C)C(=O)N/N=C/c2ccccc2OCc2ccc(Br)cc2)cc1 (stereo not given) | -77.3*
N#C/C(=C/c1ccc(N2CCCCC2)cc1)c1cccc(F)c1 | -134.9*
O=C(CCl)N1CCCC1c1ccc2c(c1)OCCO2 (stereo not given) | -151.8*
N#Cc1ccc(C(=O)Nc2nc3ccccc3[nH]2)cc1 | -88.4*
Cc1ccc(NC(=O)Nc2ccc(F)cc2)cc1Cl | -130.4*
N/C(Cc1cccs1)=N\OC(=O)COc1ccccc1Cl | -173.6*
CN(C)S(=O)(=O)c1cc(NC(=O)c2cc(=O)c3ccccc3o2)ccc1Cl | -66.4*
C#CCn1cnc2c(cnn2-c2ccc(C)c(C)c2)c1=O | -107.5*
CC(C)c1nc(C#N)c(NN)o1 | -127.2*
Cc1nc2ccc(NC(=O)N3CCCCC3)cc2s1 | -106.2*
CCSc1nnc(-c2c[nH]c3ccccc23)o1 | -103.9*
Nc1c(-c2ccccc2)cnn1-c1cccc([N+](=O)[O-])c1 | -92.2*
CCOc1ccc(C2=Nn3c(nnc3-c3ccccc3OC)SC2)cc1 | 108.9
COC(=O)c1ccc(NC(=O)C2CC3CCC2C3)cc1 (stereo not given) | -193.9*
O=[N+]([O-])c1ccc(/C=C2\CCC(C3=CCCC3)=C2N2CCOCC2)cc1 | -74.4*
CC(C)(C)c1nnc(NC(=O)c2ccc3c(c2)OCO3)s1 | -191.1*
CCCCCCOC(=O)c1ccc(OC(=O)c2cccnc2)cc1 | -101.4*
O=C1c2ccccc2C(=O)N1CCCOc1ccccc1 | -61.8*
Cc1ccc(NC(=O)c2ccoc2C)cc1C | -231.2*
O=C(O)CCCN1C(=O)/C(=C\c2ccco2)SC1=S | -141.5*
CC(C)C(=O)Nc1nnc(NC(=S)Nc2ccccc2)s1 | -126.6*
O=C(c1cc2c(s1)-c1ccccc1OC2)N1CCc2ccccc2C1 | -89.0*
SMILES | aSyn 5UTR act
CCOC(=O)N/N=C/c1cc(C)n(-c2ccccc2)c1C | -74.6*
C=CCOc1c(Cl)cc(C(=S)N2CCCC2)cc1OCC | -94.9*
Cc1nc2ccc(NC(=O)c3ccc4ccccc4n3)cc2s1 | -71.1*
COc1cccc(NC(=O)/C=C/c2ccc([N+](=O)[O-])cc2)c1 | -84.1*
Cc1nn(C(=O)c2cccs2)c(N)c1-c1ccccc1 | -125.5*
Cc1ccnc(NC(=O)Nc2cccc(F)c2)n1 | -115.4*
CCC(C)c1ccc(N(C(=O)c2ccco2)C(C(=O)NC2CCCC2)c2cccnc2)cc1 (stereo not given) | -115.0*
O=C(CCSc1ccccc1)N1CCCC1 | -80.2*
O=C(NC1CCCCC1)c1cc(-c2ccccc2Cl)on1 | -161.9*
Cc1cc(C)cc(NC(=O)Nc2ccc(N3CCCCC3)cc2)c1 | -153.0*
CCOc1ccc(Nc2n[nH]c(=S)s2)cc1 | -112.1*
COC(=O)N/N=C/c1ccc(-c2cc(Cl)cc(Cl)c2)o1 | 52.0
COc1ccccc1NC(=S)Nc1ccc2cn[nH]c2c1 | -101.2*
O=C(COc1ccc2c(c1)OCO2)Nc1cccc(F)c1 | -94.0*
Cc1ccsc1/C=N/NC(=O)C(=O)NCC(C)C | -76.5*
CC1CCN(C(=S)NCCc2ccccc2)CC1 | -138.0*
NC(=O)c1ccccc1NC(=O)/C=C/c1c(Cl)cccc1Cl | -188.9*
CN1CCN(Cn2cc(/C=C/C(=O)c3ccccc3)c3ccccc32)CC1 | -311.9*
CCN(CC)C(=O)CCc1nnc(Cc2cccc(C(F)(F)F)c2)o1 | -177.1*
O=C(C#Cc1ccccc1)c1ccc([N+](=O)[O-])cc1 | -95.4*
O=C(CN1CCC(NC(=O)c2cccc(F)c2)CC1)Nc1ccc(Br)cc1 | 67.9
O=c1c2cnn(-c3ccccc3)c2ncn1CCc1ccccc1 | -113.7*
COC(=O)C(Cc1ccc(OC(=O)c2ccc(Cl)cc2)cc1)N1Cc2ccccc2C1=O (stereo not given) | -124.1*
Cc1cc(N2CCOCC2)nc2ccc(NC(=O)CCC(=O)N3CCCC(C)C3)cc12 (stereo not given) | -86.5*
CCOc1ccc(Oc2ccc(C(F)(F)F)cc2N)cc1 | -87.0*
SMILES | aSyn 5UTR act
Cc1cccc(/C=N/NC(=O)c2ccc(Br)cc2)c1 | -90.0*
Cc1cccnc1NC(=O)c1ccc2c(c1)OCCO2 | -172.3*
Oc1ccc(-c2nnc(-c3ccc(O)cc3)nn2)cc1 | -109.2*
NS(=O)(=O)c1ccc(N/N=C/c2cn(-c3ccccc3)nc2-c2ccccc2)c([N+](=O)[O-])c1 | -121.0*
COc1cccc(C(=O)Nc2cccc(C(C)=O)c2)c1 | -114.0*
Cc1ccccc1-c1nc2cc(NC(=O)C3CC3)ccc2o1 | -150.0*
Cc1cc(C(=O)NCCC2=CCCCC2)no1 | -81.2*
CCCCS/C(N)=N/N=C/c1ccccc1O | -153.4*
Cc1ccc(/C=C2\SC(=S)N(CCCC(=O)Nc3ccccn3)C2=O)cc1 | 106.8
COc1ccccc1C(=O)NC(=O)Nc1cccc(Cl)c1 | -128.7*
O=C(Nc1nccs1)c1cccc(NC(=O)C(F)(F)F)c1 | -85.7*
COc1ccc(NC(=O)Nc2ccc3nccnc3c2)cc1 | -122.1*
O=C(Nc1nnc(C2CC2)s1)c1ccco1 | -74.0*
COc1ccc(/C=N/n2c(N)nc(-c3ccccc3)c2-c2ccccc2)cc1 | -62.6*
COc1ccc(/C=C/c2cc(=O)c3cc(Cl)ccc3o2)cc1 | -253.4*
O=S(=O)(c1ccc(Cl)s1)N1CCCc2cccc(O)c21 | -125.4*
CCC/C=N/Nc1nc2ccccc2s1 | -244.1*
CCc1ccc(NC(=O)[C@H](C)NC(=O)C2CCN(C(=O)[C@@H](N)Cc3ccccc3)CC2)cc1 | -84.4*
N#Cc1c(N2CCOCC2)nsc1-c1ccccc1 | -67.7*
CCOC(=O)c1c(-c2ccccc2)nc2cc(C)ccn12 | -104.2*
Fc1ccc(CCNC(=S)Nc2ccc(F)cc2)cc1 | -75.7*
CCSc1nnc2nc3[nH]c4c(C)cccc4c3nn12 | -146.8*
CCOC(=O)c1cccc(OS(=O)(=O)Cc2ccccc2)c1 | -63.2*
Nc1ccc(-c2nc3ccc(C(=O)O)cc3s2)cc1 | 95.4
COc1ccc2[nH]c(-c3ccccc3)cc2c1 | -139.2*
SMILES | aSyn 5UTR act
Cn1c(SCc2ccccc2F)nc2cccnc21 | -101.2*
O=C(Nc1ccccn1)c1sc2cc([N+](=O)[O-])ccc2c1Cl | -160.9*
COc1ccc(-c2nnc(SCc3nc4ccccc4s3)n2C(C)C)cc1 | -106.8*
Cc1cc(C(=O)Nc2nc3ccc(Cl)cc3s2)nn1C | -128.0*
COc1ccc(C(NC(=O)c2cccnc2)c2cc(Cl)c3cccnc3c2O)cc1OC (stereo not given) | 75.9
O=C(Nc1cccc(-c2ccc(N3CCOCC3)nn2)c1)c1ccc(Cl)cc1 | -86.3*
Cc1ccccc1/C(N)=N/OC(=O)c1ccc(F)cc1 | -176.8*
CC(=O)Nc1ccc(NC(=O)COc2ccc(Cl)cc2Cl)cc1 | -117.3*
CCOc1ccccc1C1C2=C(COC2=O)Nc2cc3c(cc21)OCO3 (stereo not given) | 116.9
Nc1ccccc1C#Cc1ccccc1 | -162.2*
O=[N+]([O-])c1ccccc1Nc1nc(-c2cccnc2)cs1 | -91.1*
CC(C(=O)N(C)C1CCS(=O)(=O)C1)N1C(=O)/C(=C/c2cccs2)SC1=S (stereo not given) | -83.3*
CC(=O)Nc1ccc2nc(-c3ccco3)[nH]c2c1 | -72.9*
